The values that follow come from PubChem BioAssay (Tox21).

The nature of test [1]: qHTS assay to identify small molecule antagonists of the sonic hedgehog signaling (Shh) pathway (AID 1259369; calls by dose curve; also: nearly all actives have a fitted effect of over 45% in size; also: potency is read from the fitted curve at half-maximal effect). In outline:
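NIH/3T3 stable Gli1-Luc clone, 2,000 cells/well, 4hr settle; cpd + conditioned medium 24hr; Luc reagent 30min RT; luminescence.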

The nature of test [2]: qHTS assay to identify small molecule agonists of the androgen receptor (AR) signaling pathway in the presence of an antagonist - cell viability counter screen (AID 1259379). Also: nearly all actives have a fitted effect of over 25% in size. Also: potency is read from the fitted curve at half-maximal effect.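 As to activity change, negative = cytotoxicity: MDA-kb2 human breast cancer cells carrying an MMTV luciferase reporter; series mostly up to about 92 µM.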 In short, it runs like this:
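MDA-kb2 viability measured by CellTiter-Fluor fluorescence in the same wells as the luciferase signal; nilutamide 3.0uM final; 15-point compound titration; 16 hr at 37C.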

Test [3] in a line: qHTS assay to identify small molecule agonists of the estrogen receptor beta (ER-beta) signaling pathway - cell viability counter screen (AID 1259380). Also: nearly all actives have a fitted effect of over 30% in size. Also: potency is read from the fitted curve at half-maximal effect. In outline: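 Measured: luminescence from CellTiter-Glo after 30 min at room temperature, added to wells already read for the LiveBLAzer FRET reporter (2 hr substrate); ER-beta-UAS-bla HEK293T cells had 16 hr compound treatment at 37C, 5% CO2.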

Test [4] in a line: qHTS assay to identify small molecule antagonists of the estrogen receptor beta (ER-beta) signaling pathway - cell viability counter screen (AID 1259382). Also: nearly all actives have a fitted effect of over 55% in size. Also: potency is read from the fitted curve at half-maximal effect.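 As to activity change, negative = cytotoxicity: HEK293T cells carrying ER-beta-UAS-bla reporter stimulated with estradiol; series mostly up to about 92 µM.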 In short, it runs like this:
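Readout: luminescence, CellTiter-Glo, same wells as bla assay. System: ER-beta-UAS-bla GripTite HEK293T, 2% charcoal-stripped FBS. Exposure: compounds plus 1nM 17-beta-estradiol, 16 hr, 37C.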

Test [5] is described as follows: qHTS assay to identify small molecule agonists of the estrogen receptor alpha (ER-alpha) signaling pathway in the presence of an antagonist - cell viability counter screen (AID 1259386).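 Also: cells exposed to compounds for 22 h at 37 °C before the viability read; nearly all actives have a fitted effect of over 30% in size.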 Also: potency is read from the fitted curve at half-maximal effect. As to activity change, negative = cytotoxicity: series mostly up to about 92 µM. In outline:
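The test measures whether compounds kill ER-alpha reporter cells (VM7Luc4E2) under antagonist co-treatment (ICI-182,780, 10.0nM). Fluorescence from CellTiter-Fluor is read after a 22hr exposure.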

Test [6] deals with Progesterone receptor (Homo sapiens) (UniProt P06401). In words: qHTS assay to identify small molecule agonists of the progesterone receptor (PR) signaling pathway (AID 1346784; calls by dose curve; also: nearly all actives have a fitted effect of over 30% in size). In short, it runs like this: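 Compounds were tested for PR agonism in HEK 293T cells bearing a beta-lactamase gene under UAS control. Treatment lasted 16 hr at 37C; signal came from fluorescence of a FRET substrate.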
Chain of Progesterone receptor (Homo sapiens) (P06401 whole entry, looked up): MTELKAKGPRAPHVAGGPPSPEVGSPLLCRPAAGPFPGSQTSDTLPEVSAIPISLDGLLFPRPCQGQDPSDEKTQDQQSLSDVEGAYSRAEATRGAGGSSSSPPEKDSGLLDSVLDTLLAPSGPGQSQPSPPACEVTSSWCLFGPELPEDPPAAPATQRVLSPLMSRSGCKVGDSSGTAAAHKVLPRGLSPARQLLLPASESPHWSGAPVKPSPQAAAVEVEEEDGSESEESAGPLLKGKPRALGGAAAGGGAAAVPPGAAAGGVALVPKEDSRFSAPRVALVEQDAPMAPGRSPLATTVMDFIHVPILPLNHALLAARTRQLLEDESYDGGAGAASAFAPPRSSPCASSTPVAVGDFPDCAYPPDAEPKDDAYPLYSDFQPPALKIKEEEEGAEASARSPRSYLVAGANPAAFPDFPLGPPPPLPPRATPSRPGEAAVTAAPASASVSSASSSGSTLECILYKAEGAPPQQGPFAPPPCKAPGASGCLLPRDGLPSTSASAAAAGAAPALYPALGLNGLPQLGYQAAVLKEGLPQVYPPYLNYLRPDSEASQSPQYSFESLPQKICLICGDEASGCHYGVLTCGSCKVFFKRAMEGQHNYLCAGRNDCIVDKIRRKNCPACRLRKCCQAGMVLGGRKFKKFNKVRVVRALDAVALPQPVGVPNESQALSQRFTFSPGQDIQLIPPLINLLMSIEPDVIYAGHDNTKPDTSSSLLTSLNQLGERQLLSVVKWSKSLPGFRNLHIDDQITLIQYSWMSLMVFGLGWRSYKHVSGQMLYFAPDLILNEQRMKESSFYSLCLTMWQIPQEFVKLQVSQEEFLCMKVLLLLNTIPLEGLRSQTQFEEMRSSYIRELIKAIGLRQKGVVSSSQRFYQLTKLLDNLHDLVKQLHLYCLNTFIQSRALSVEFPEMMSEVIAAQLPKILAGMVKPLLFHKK

Test [7] has the same target. In words: qHTS assay to identify small molecule antagonists of the progesterone receptor (PR) signaling pathway (AID 1346795; active = well fitted inhibition curve with a large enough effect in the signal ratio in the repeat runs, not every such curve was filed as active; the % refers to the signal ratio). In outline: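 In HEK293T cells bearing the PR-UAS-bla reporter, compound effects on promegestone-driven (1 nM) beta-lactamase expression are assessed after 16 hr using a fluorescent FRET substrate incubated 2 hr at room temperature.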
Test [8] is described as follows: qHTS assay to identify small molecule antagonists of the progesterone receptor (PR) signaling pathway - cell viability counter screen (AID 1346798). Also: nearly all actives have a fitted effect of over 50% in size. Also: potency is read from the fitted curve at half-maximal effect. As to activity change, negative = cytotoxicity: series mostly up to about 92 µM. In outline: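 Following a 4 hr attachment, PR-UAS-bla HEK293T cells in charcoal-stripped FBS medium were exposed to compounds with R5020 for 16 hr; CellTiter-Glo was added and luminescence read after 30 min at room temperature.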

Test [9] in a line: qHTS assay to identify small molecule antagonists of the TGF-beta/Smad signaling pathway - cell viability counter screen (AID 1346824). Also: nearly all actives have a fitted effect of over 50% in size. Also: potency is read from the fitted curve at half-maximal effect. In short, it runs like this:
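SBE-bla HEK 293T cells were plated overnight at 37 C, then given compounds in DMSO plus TGF-beta1 (added as 0.25 ng/mL solution) for 5 hr. After the bla read, CellTiter-Glo was added to the same wells and luminescence read after 30 min at room temperature.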

A short description of test [10]: qHTS assay to identify small molecule agonists of the TGF-beta/Smad signaling pathway - cell viability counter screen (AID 1346829). Also: nearly all actives have a fitted effect of over 45% in size. Also: potency is read from the fitted curve at half-maximal effect. As to activity change, negative = cytotoxicity: top concentration of the series differs between compounds. In short, it runs like this: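 Same-well cytotoxicity: CellTiter-Glo added after the 2 hr room-temperature beta-lactamase substrate step, luminescence measured 30 min later; cells had 5 hr of compound at 37 C.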
Test [11] concerns the target Estrogen receptor (Homo sapiens) (UniProt P03372). As to the kind of experiment: qHTS assay to identify small molecule agonists of the estrogen receptor alpha (ER-alpha) signaling pathway in the presence of an antagonist (AID 1259383; calls by dose curve; also: top concentration of the series differs between compounds; nearly all actives have a fitted effect of over 15% in size). In short, it runs like this: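 Quantitative HTS confirmation: compounds titrated at 15 concentrations onto estrogen-deprived VM7Luc4E2 cells carrying a four-ERE luciferase construct, with ICI-182,780 present at 10.0nM final. Signal is luminescence after 22hr exposure.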

Test [12] in a line: qHTS assay to identify small molecule agonists or antagonists of the thyroid stimulating hormone receptor (TSHR) signaling pathway - wild type cell line counter screen (AID 1259384; calls by dose curve). In short, it runs like this: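 Wild-type HEK293 cells were plated 18 h at 37 C/5% CO2, pin-dosed with compound plus Ro20-1724 medium, held 30 min at room temperature, then given cAMP-d2 and anti-cAMP-cryptate; fluorescence was read after 1 h. Fifteen concentrations, triplicate.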

For test [13], the target named is Thyrotropin receptor (Homo sapiens) (UniProt P16473). As to the kind of experiment: qHTS assay to identify small molecule antagonists of the thyroid stimulating hormone receptor (TSHR) signaling pathway (AID 1259385; calls by dose curve; also: nearly all actives have a fitted effect of over 20% in size; also: potency is read from the fitted curve at half-maximal effect). In short, it runs like this: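 TSHR-HEK293 cells were plated and held 18 h at 37C/5% CO2, then given compound plus Ro20-1724 and stimulated with TSH at 1.5 ng/mL final. After 30 min at room temperature, cAMP was detected with cAMP-d2/anti-cAMP-cryptate (1 h) by fluorescence.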
Chain of Thyrotropin receptor (Homo sapiens) (P16473 whole entry, looked up): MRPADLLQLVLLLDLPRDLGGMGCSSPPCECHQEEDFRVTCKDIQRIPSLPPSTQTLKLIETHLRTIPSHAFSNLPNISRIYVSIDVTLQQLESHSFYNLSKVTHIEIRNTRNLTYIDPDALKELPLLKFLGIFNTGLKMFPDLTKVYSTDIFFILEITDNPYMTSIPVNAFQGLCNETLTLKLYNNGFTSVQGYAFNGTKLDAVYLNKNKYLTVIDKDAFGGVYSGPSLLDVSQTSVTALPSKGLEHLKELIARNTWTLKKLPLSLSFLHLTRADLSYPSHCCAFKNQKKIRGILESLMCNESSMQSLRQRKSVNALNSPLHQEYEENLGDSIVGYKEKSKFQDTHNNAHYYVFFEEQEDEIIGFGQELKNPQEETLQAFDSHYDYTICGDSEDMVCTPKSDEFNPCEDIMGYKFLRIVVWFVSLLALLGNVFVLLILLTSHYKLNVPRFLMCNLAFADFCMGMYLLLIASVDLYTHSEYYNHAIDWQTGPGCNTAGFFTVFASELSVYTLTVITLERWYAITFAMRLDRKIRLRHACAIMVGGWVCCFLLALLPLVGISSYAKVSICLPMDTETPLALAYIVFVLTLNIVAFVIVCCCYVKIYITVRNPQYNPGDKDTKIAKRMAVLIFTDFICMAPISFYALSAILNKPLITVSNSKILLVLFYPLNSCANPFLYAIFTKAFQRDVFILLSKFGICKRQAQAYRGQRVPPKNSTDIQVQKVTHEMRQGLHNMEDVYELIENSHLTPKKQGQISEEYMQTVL

Test [14] is described as follows: qHTS assay to identify small molecule agonists of the TGF-beta/Smad signaling pathway (AID 1346859; active = well fitted activation curve with a large enough effect in the signal ratio in the repeat runs, not every such curve was filed as active; the % refers to the signal ratio; also: series mostly up to about 77 µM). In short, it runs like this:
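Each well held 4,000 SBE-bla HEK 293T cells incubated overnight before compound addition; 5 hr later the cleavable FRET substrate went on for 2 hr at room temperature, and fluorescence was read at two emissions.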

Test [15] addresses Thyrotropin-releasing hormone receptor (Homo sapiens) (UniProt P34981). In words: qHTS assay to identify small molecule antagonists of the thyrotropin-releasing hormone receptor (TRHR) signaling pathway (AID 1346877; active = well fitted inhibition curve with a large enough effect in the repeat runs, not every such curve was filed as active; also: series mostly up to about 51 µM). In short, it runs like this: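 Overnight-plated (18 h, 37 °C) HEK293 cells expressing TRHR were dye-loaded 2 h, treated with compound, then stimulated with TRH at 1 nM final. Fluorescence intensity was captured every second for 3 min.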

Test [16] has the same target. In words: qHTS assay to identify small molecule agonists of the thyrotropin-releasing hormone receptor (TRHR) signaling pathway (AID 1346891; calls by dose curve; also: series mostly up to about 58 µM). In short, it runs like this: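 Screening of agonists relied on calcium signalling in HEK293 cells expressing human TRHR: dye loading 2 h at 37 °C preceded compound addition and a 3-min fluorescence time course.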
Test [17] has as its target Androgen receptor (Homo sapiens) (UniProt P10275). In words: qHTS assay to identify small molecule agonists of the androgen receptor (AR) signaling pathway in the presence of an antagonist (AID 1259381; calls by dose curve; also: nearly all actives have a fitted effect of over 15% in size). In outline: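 Luminescent ONE-Glo read, 30min at room temperature, follows 16hr compound exposure (15 concentrations) of MDA-kb2 cells at 37C, 0% CO2, with nilutamide added at 3.0uM final.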

Test [18] can be described thus: qHTS assay to identify small molecule agonists of the progesterone receptor (PR) signaling pathway - cell viability counter screen (AID 1346799; calls by dose curve; also: nearly all actives have a fitted effect of over 45% in size; also: potency is read from the fitted curve at half-maximal effect). In short, it runs like this:
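Here, 3,000 PR-UAS-bla HEK293T cells per well were treated with compounds for 16 hr after a 6 hr preincubation at 37C and 5% CO2; cell viability is the CellTiter-Glo luminescence signal.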

Values joined by “and” are separate entries in the source; they are usually repeats but may differ in a detail not shown here. Equal values may be shown once. Records with an inconclusive call do not appear. Active and inactive are the calls of the source. Unless noted, calls follow the shape of the dose curve; as a rule, active = well fitted curve in the direction sought with a large enough effect in the repeat runs; inconclusive = weak or mixed curves; inactive = no such curve, though single readings can be large; an effect the other way counts as inactive or inconclusive.
% is scaled to controls: 0 for no effect and ±100 for the full control effect.

Chain of Thyrotropin-releasing hormone receptor (Homo sapiens) (P34981 whole entry, looked up): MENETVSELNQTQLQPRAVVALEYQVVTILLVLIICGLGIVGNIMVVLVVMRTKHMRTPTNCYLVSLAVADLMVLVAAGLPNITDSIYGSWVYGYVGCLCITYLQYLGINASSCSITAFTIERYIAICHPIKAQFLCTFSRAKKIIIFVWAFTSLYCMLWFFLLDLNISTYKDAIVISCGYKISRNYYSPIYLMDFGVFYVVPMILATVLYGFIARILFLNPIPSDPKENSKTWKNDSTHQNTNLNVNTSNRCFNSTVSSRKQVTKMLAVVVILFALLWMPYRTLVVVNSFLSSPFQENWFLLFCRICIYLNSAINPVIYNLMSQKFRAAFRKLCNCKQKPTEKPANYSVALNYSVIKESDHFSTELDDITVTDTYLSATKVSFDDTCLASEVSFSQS
Chain of Estrogen receptor (Homo sapiens) (P03372 whole entry, looked up): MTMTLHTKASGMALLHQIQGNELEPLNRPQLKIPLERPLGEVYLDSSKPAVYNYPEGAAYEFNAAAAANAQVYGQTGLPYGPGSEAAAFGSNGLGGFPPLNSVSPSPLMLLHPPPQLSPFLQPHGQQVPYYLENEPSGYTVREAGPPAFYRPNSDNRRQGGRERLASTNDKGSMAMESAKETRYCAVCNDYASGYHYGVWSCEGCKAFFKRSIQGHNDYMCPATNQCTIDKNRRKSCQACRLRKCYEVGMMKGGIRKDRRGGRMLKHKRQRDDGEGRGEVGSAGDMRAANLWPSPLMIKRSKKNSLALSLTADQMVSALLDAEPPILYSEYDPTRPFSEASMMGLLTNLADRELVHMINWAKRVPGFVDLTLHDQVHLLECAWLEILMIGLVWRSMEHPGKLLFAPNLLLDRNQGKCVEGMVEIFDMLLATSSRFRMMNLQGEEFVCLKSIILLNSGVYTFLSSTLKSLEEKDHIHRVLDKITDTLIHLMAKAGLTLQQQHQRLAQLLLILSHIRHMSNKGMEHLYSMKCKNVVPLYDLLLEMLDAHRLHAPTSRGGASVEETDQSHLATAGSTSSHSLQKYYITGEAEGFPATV
Chain of Androgen receptor (Homo sapiens) (P10275 whole entry, looked up): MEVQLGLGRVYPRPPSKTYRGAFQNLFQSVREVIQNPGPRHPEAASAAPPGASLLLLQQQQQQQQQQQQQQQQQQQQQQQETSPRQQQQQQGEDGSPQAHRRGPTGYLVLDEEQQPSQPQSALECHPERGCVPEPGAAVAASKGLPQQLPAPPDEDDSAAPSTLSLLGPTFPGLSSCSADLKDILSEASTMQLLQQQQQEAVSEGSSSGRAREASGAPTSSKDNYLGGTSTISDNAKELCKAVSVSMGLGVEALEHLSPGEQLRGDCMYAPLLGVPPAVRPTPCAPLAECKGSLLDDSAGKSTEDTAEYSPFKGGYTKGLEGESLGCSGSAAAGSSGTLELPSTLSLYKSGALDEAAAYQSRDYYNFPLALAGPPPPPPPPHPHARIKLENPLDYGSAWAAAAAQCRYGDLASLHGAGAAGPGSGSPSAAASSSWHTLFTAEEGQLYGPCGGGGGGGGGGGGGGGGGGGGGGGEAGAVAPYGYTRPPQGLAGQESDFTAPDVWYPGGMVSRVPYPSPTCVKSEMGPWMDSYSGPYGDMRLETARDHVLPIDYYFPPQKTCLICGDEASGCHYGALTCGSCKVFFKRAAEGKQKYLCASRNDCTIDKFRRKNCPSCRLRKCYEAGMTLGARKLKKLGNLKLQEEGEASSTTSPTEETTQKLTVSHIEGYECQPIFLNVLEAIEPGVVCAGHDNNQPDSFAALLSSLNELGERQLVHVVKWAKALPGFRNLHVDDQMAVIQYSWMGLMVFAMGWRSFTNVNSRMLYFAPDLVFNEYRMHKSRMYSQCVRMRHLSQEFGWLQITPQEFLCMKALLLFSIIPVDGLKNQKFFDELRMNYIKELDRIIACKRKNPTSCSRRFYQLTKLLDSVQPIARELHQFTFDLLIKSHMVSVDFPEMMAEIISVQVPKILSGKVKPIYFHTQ

On to `Cc1cc(Cl)ccc1O[C@H](C)C(=O)O`, for which the Potency result in test [1], in test [2], in test [3], in test [4], in test [5] and in [6] was “inactive” throughout. Further, the Potency result in test [7], in test [8], in test [9] and in test [10] was “inactive” in each case.

With `CC1CCC(C(C)C)C(OC(=O)c2ccccc2N)C1` (stereo not given), the Potency in test [1] was 26.9 µM (active); in [3], 30.2 µM (active); in [4], 60.3 µM (active); in test [13] it was 60.3 µM (active); in [8], 60.3 µM (active). For the same compound, the Potency entry in test [2], in test [11], in test [15] and in [16] was “inactive” in each case. The call in [12] and in test [14] was inactive.

For the compound `C[CH2][Hg][N]1C(=O)C2C(C1=O)C1(Cl)C(Cl)=C(Cl)C2(Cl)C1(Cl)Cl` (stereo not given), the Potency is 14.6 µM (active) in test [1]; 13 µM (active) in test [2]; 9.2 µM (active) in [3]; 11.6 µM (active) in test [4]; 14.6 µM (active) in test [13]. Further, the activation in test [17] was -7.84% [at 19 µM] (inactive). Besides, the cAMP activity change in test [12] is 11% [at 18.9 µM] (inactive). Besides, the activity change, negative = cytotoxicity in test [10] was 0.501% [at 15.8 µM] (inactive).

On to `CCCCCCCCCCCCCC[P+](CCCCCC)(CCCCCC)CCCCCC` (tested in a mixture with another compound), for which the Potency in test [1] is 0.969 µM (active); in test [2] it was 8.63 µM (active); in [3], 24.3 µM (active); in [4], 27.3 µM (active); in [5] it was 17.2 µM (active); in test [8] it was 30.6 µM (active). Also, the Potency in test [10] was 49 µM (active). Further, the Potency result in [11] is “inactive”. In test [12], the result was inactive.

Consider `CN(C)C(=S)[S-].CN(C)C(=S)[S-].[Cu+2]`, for which the Potency in [1] is 1.49 µM (active); in test [2], 3.33 µM (active); in test [3] it was 5.92 µM (active); in test [4], 7.45 µM (active); in [5], 13.2 µM (active); in test [18], 1.49 µM (active). Besides, the values for the Potency in test [9] and in [10] were 4.23 µM (active) and 9.46 µM (active), respectively. Besides, the activation in [14] was -6.22% [at 15.8 µM] (inactive).

With `O=[N+]([O-])c1cc([N+](=O)[O-])c2ccccc2c1`, the Potency in test [1] was 1.22 µM (active). The Potency result in test [2], in [3], in test [17], in test [4], in [13] and in test [6] was “inactive” throughout. The Potency result in test [9], in [15] and in [16] was “inactive” throughout.

On to `COc1ccc(N)cc1N`, for which the Potency in test [1] was 3.55 µM (active) and 8.29 µM (active); in [3], 7.08 µM (active) and 13.1 µM (active); in test [4], 22.4 µM (active); in test [5], 63.1 µM (active); in [9], 7.14 µM (active) and 21 µM (active). Also, the Potency entry in [2], in test [6], in test [7], in test [8], in test [15] and in test [16] was “inactive” throughout.

With `CC(=[OH+])/C=C(/C)[O-].CC(=[OH+])/C=C(\C)[O-].CC(=[OH+])/C=C(\C)[O-].[Fe]`, the Potency result in test [1], in test [2], in test [3], in test [4], in test [11] and in test [5] was “inactive” each time. The Potency result in test [6], in test [8], in test [18], in test [9] and in test [10] was “inactive” each time. In addition, the result in [14] was inactive.
